Screens: PubChem, National Center for Advancing Translational Sciences (NCATS)
An excerpt weighted towards active compounds, which were near 4% of everything screened.
D1 ag = human D1 receptor agonism | P21728 | HEK293 T-REx D1 cells, calcium flux, agonist mode | activation, % at 2 µM | actives 1% (n = 360,000) | AID 504660
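Inducible HEK293 T-REx D1 cells, force-coupled to calcium signalling, were plated at 4000 cells/well with tetracycline and held overnight at 30 C. After no-wash calcium dye loading, compound-evoked calcium rise over 180 s flagged agonists.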
TRHR enhancer = allosteric enhancers of human TRH receptor; enhancement, % at 2 µM; actives 0.66% (n = 360,000); P34981; TRHR cells, fluo-8 calcium fluorescence, EC20 TRH enhancement; in the data active = enhancement above about 30%
Target sequence (P34981 whole entry, looked up): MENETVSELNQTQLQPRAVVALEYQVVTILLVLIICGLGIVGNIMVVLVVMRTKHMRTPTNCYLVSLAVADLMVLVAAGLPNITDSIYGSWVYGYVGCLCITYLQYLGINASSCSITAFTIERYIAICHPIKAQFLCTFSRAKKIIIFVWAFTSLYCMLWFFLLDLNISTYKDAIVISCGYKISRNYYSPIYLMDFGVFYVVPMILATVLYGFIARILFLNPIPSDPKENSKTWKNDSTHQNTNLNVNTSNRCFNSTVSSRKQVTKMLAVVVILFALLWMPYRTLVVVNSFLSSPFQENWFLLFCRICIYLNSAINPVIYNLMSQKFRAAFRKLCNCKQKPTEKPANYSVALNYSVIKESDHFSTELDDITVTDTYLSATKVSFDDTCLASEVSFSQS
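Enhancer read-out: after compound pinning and an initial kinetic agonist-mode read, an EC20 of TRH (10 nM final) was injected and fluo-8 calcium signal (Ex 480/Em 530) followed at 1 s/cycle for 100 cycles in TRHR-expressing cells.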
D1 potentiator = human D1 dopamine receptor positive modulation | P21728 | HEK293 TREx D1 cells, calcium flux, dopamine EC20 potentiation | potentiation, % at 10 µM | actives 0.036% (n = 360,000) | AID 504651; in the data active = potentiation above about 30%
D1 antagonist = antagonists of human D1 dopamine receptor. P21728. HEK293 TREx D1 cells, calcium flux, dopamine EC80; hits give low values. activity change, negative = inhibition, % at 10 µM. actives 3.2% (n = 360,000); in the data active = activity change below about -30%
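Compound effects on dopamine-evoked calcium signalling were measured in tetracycline-induced HEK293 Trex D1 cells. Dopamine at EC80 followed a 180 s compound pre-read, and fluorescence was tracked kinetically for 180 s more.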
TRHR ag = activates the human TRH receptor; P34981; TRHR cells, calcium flux fluo-8, FDSS agonist mode; activation, % at 2 µM; actives 0.18% (n = 360,000)
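TRHR-expressing cells loaded with fluo-8 calcium dye; 23 nL library compound pin-transferred, kinetic FDSS fluorescence (Ex 480/Em 530) recorded about 180 s for agonist-induced calcium release, before a 10 nM TRH EC20 addition for potentiator mode.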
Glioma ERSR ind = ER stress response induction in glioma; U87-MG GRP78 promoter luciferase reporter, 16 h; Potency, µM, most hits filed as activators; actives 0.02% (n = 420,000); active = well fitted activation curve with a large enough effect; also: series mostly up to about 76 µM; nearly all actives have a fitted effect of over 35% in size
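ERSR induction read as luciferase luminescence (Bright-Glo, 10 min at room temperature) in stably transfected human U87-MG glioma cells exposed to compounds for 16 h, using GRP78 as sensor.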
Each line names hits and unclear results; the compound was inactive in the other large screens. Rule as the data show it, unless noted: active = activation above about 30%; inactive = the rest.

COc1ccc(C2(C)C(C#N)C(=O)NC(=O)C2C#N)cc1 (configuration not stated)	none (no result: D1 ag, TRHR enhancer, D1 potentiator, D1 antagonist, TRHR ag)
CCn1c(NCc2ccc3c(c2)OCO3)nc2ccccc21	none
CO[C@]1(NC(=O)[C@H](C(=O)O)c2ccc(O)cc2)C(=O)N2C(C(=O)O)=C(CSc3nnnn3C)CO[C@H]21	none (no result: D1 ag, TRHR enhancer, D1 potentiator, D1 antagonist, TRHR ag)
COc1cc(-c2cc(-c3ccccc3)nc(SCC(=O)O)c2C#N)cc(OC)c1OC	none
CC1=C(C(=O)Nc2cccc(C(F)(F)F)c2)C2(CCN(C(C)C)CC2)OC1=O	none
Oc1ccc(CCNc2c3ccccc3nc3ccccc23)cc1O	D1 antagonist -51, Glioma ERSR ind inconclusive
Cc1ccccc1NC(=O)C(Cl)=C(Cl)Cl	Glioma ERSR ind 35µM
N#CC1=C(N)OC2=C(CC/C2=C\c2ccccc2Cl)C1c1ccccc1Cl (configuration not stated)	D1 ag 35
CCC(=O)c1ccc(OCC(=O)NC2CCCC2)cc1	none
Cc1ccc(-c2noc(CCC(=O)N(C)c3ccccc3F)n2)cc1	none
CCC(C)n1c(SCc2ccccc2)nc2ccsc2c1=O (configuration not stated)	none
CC1(C)CC(=O)C2=C(C1)NC(=O)CC2c1ccccc1F (configuration not stated)	D1 antagonist -31
O=C(CNC(=O)C1CCCCC1)OC(C(=O)Nc1cc(C(F)(F)F)ccc1Cl)c1ccccc1 (configuration not stated)	none (no result: Glioma ERSR ind)
c1ccc(-n2cnc3cc(NCc4ccncc4)ccc32)cc1	D1 antagonist -39
CC(C)C(c1nnnn1C1CCCCC1)N1CCc2ccccc21 (configuration not stated)	none
Cn1cc(/C=N/NC(=O)c2ccccc2O)c2ccccc21	none
COc1cc(N2CCCC2)c(OC)cc1/C=C1/NC(=S)NC1=O	D1 ag 183, D1 antagonist -35, TRHR ag 71
CCCC12CN3CC(C)(CN(C1)C3c1cn(CC)c3ccccc13)C2=O (configuration not stated)	none
CCOc1ccccc1N(CC(=O)NCCc1ccc(OC)cc1)S(=O)(=O)c1ccc(C)cc1	none (no result: D1 ag, TRHR enhancer, D1 potentiator, D1 antagonist, TRHR ag)
CC(=O)c1c(C)n(CC(=O)NCc2ccco2)c2ccccc12	TRHR enhancer 35
Cc1cc(NC(=O)CSc2nnc(NC(=O)C3CC(=O)N(c4ccccc4C)C3)s2)no1 (configuration not stated)	none
COc1ccc(CCNC(=O)c2cc(-c3ccccn3)nc3ccccc23)cc1	D1 antagonist -35.4
Cc1ccc(O)c(-c2cc(C(=O)Nc3ccc(S(=O)(=O)Nc4nc(C)cc(C)n4)cc3)[nH]n2)c1	none
O=C(O)C(Cc1ccc2c(c1)oc1ccccc12)NCP(=O)(O)O (configuration not stated)	none (no result: D1 ag, TRHR enhancer, D1 potentiator, D1 antagonist, TRHR ag)
O=C1CN(C(=O)COC(=O)CCSc2ccccc2Cl)c2ccccc2N1	TRHR enhancer 33
COc1ccc(NC(=O)c2cccc(N3C(=O)C4C5CCC(C5)C4C3=O)c2)cc1 (configuration not stated)	D1 antagonist -79.9
Cc1ccc(CN(C)C(=O)c2cc(Br)c(Br)s2)o1	D1 antagonist -35
CCC1OC23CCCCC2C(C#N)(C(=N)O3)C1(C#N)C#N (configuration not stated)	none
COc1cc(OC)c(OC)cc1CNCCCSc1nnnn1C	none
COc1ccccc1/C=C/c1cnccn1	none (no result: D1 ag, TRHR enhancer, D1 potentiator, D1 antagonist, TRHR ag)
Cc1ccc(NC(=S)NC2CCSc3ccccc32)cc1C (configuration not stated)	none
CCC(CC)C(=O)Nc1c2c(nn1-c1ccc(F)cc1)CS(=O)(=O)C2	D1 antagonist -91
CCOc1ccc(CN2CCCC(N3CCN(c4ccc(OC)cc4)CC3)C2)cc1 (configuration not stated)	none
O=C(NCCN1CCOCC1)C(=O)c1c[nH]c2ccccc12	D1 antagonist -52
CC(=O)N1CCN(CC(=O)NC(=O)Nc2ccc3c(c2)OCCO3)CC1	none
CCN(Cc1ccccc1)Cc1nnnn1Cc1ccccc1	D1 antagonist -72.6
CCOc1ccccc1NC(=O)Cn1c(=O)nc(-c2ccccc2F)c2cc(Cl)ccc21	D1 antagonist -43
COc1cc(N(C)C)c(OC)cc1/C=C/c1ccnc2ccccc12	none (no result: D1 ag, TRHR enhancer, D1 potentiator, D1 antagonist, TRHR ag)
NC(=O)CSc1nnc(-c2ccco2)n1N	none
CCOc1ccc(NC(=O)Nc2ccc3snnc3c2)cc1	D1 antagonist -39
